Compounds with a hit are over-represented: about 3.8% of the library has one in this group of screens.
Jurkat NFkB inh = inhibitors of induced NF-kB luciferase reporter, primary screen, TCR NF-kB activation inhibitor project, cell-based, luminescence, uHTS | Jurkat, PMA/ionomycin-induced NF-kB luciferase reporter | inhibition, % at 4 µM | 330,000 tested, 0.53% active | AID 435003, 2010; in the data active = inhibition above about 50%
NTR1 ag = agonists of human NTR1, primary screen, imaging, U2OS cells, beta-arrestin-GFP, high content. Neurotensin receptor type 1 (Homo sapiens), P30989. AID 493036, 2011. 330,000 tested, 0.17% active. activation, % at 20 µM. NTR1-U2OS beta-arrestin-GFP spot imaging, agonist mode;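 active = activation at or above 40% of the spot to cytoplasm intensity ratio, with at least 20 cells analyzed; inconclusive = wells under 20 cells, flagged as cytotoxic or low count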;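 also: 0% = DMSO without peptide and 100% = 100 nM NTR1 peptide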
Mdm2-MdmX inh = inhibitors of human Mdm2-MdmX association, primary screen, cell-based, luminescence, split luciferase, SaOS-2, uHTS; SaOS-2 split-luciferase Mdm2/MdmX complementation; inhibition, % at 8 µM; 330,000 tested, 3% active;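 active = inhibition of at least 50% at 8 µM in the primary screen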
Bfl-1 A1 inh = caspase 3/7 activation in MEF A1-2A-BIM cells, primary screen, A1 inhibitor project, cell-based, luminescence, HTS; Caspase-Glo 3/7 luminescence, 3 h; percent of clofoctol response, vehicle zero; caspase activation, % (test concentration not listed); 330,000 tested, 0.066% active;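 active = over half of replicate activation scores above 10%, or exactly half above 10 with the replicate mean above 10; inconclusive = replicate mean below 10 yet half the replicates above 10; inactive = over half of replicates below 10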
697 NFkB inh = inhibitors of PMA/ionomycin-induced NF-kB reporter, 697 cells, primary screen, B-cell NF-kB inhibitor project, cell-based, luminescence, uHTS; 697 B-cell NF-kB luciferase reporter, 16 h; inhibition, % at 4 µM; 330,000 tested, 0.33% active; AID 435022, 2010; in the data active = inhibition above about 35%
Beta cell apopt = inhibitors of cytokine-induced beta cell apoptosis, primary screen, luminescence. INS-1E cytokine-induced death, ATP luminescence, 48 h; percent of positive-control rescue, neutral wells zero. protection from apoptosis, % (test concentration not listed). 300,000 tested, 0.8% active;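 active = Every replicate reaches about 75%, or at least half do and their mean reaches it too, limit read from the data; inconclusive = At least half of replicates reach the limit but their mean does not; inactive = Under half of replicates reach the limit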;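 also: 0% = cytokine-treated negative control wells and 100% = positive control rescue; higher means more ATP so stronger rescue from cytokine killing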
Mdm2-MdmX conf = Mdm2-MdmX complex disruptors, retested hits, confirmation, luminescence, single concentration. 10,000 tested, 55% active. shares compounds with Mdm2-MdmX inh. inhibition, % at 8 µM. Mdm2-MdmX binding, luminescent assay. AID 489028, 2010; in the data active = inhibition above about 40%
FLuc counter = full-length luciferase signal inhibition, confirmation, counter-screen for Mdm2/MdmX interaction inhibitor project, cell-based, single concentration, SaOS-2; shares compounds with Mdm2-MdmX inh; 6,200 tested, 77% active; inhibition, % at 8 µM; SaOS-2 full-length luciferase counterscreen, luminescence;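 active = mean inhibition at 8 µM reaching about 37%, which flags the compound as non-specific, limit read from the data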;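 also: p53-null SaOS-2 cells with luciferase driven by a doxycycline-inducible promoter; compound on cells about two nights before reading with doxycycline added after day one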
* hit, by the source's call; ? = inconclusive; / = no result shown.

SMILES | Jurkat NFkB inh | NTR1 ag | Mdm2-MdmX inh | Bfl-1 A1 inh | 697 NFkB inh | Beta cell apopt | Mdm2-MdmX conf | FLuc counter
CC(NC(=O)C(NS(=O)(=O)c1cccs1)C(C)C)c1ccc(S(N)(=O)=O)cc1 (centres undefined) | 4.5 | 1.7 | 1.0 | 1.6 | 9.9 | -1.1 | / | /
CCOc1ccc(Nc2cc3n(c(=O)n2)CCc2cc(OC)c(OC)cc2-3)cc1 | -5.5 | 1.2 | 50.8* | -0.6 | 5.9 | 14.0 | 6.2 | /
COc1cnc(-c2ccccn2)nc1N(C)C | 16.0 | -1.1 | 72.2* | 0.1 | 4.9 | 81.1* | 79.0* | 42.4*
O=C(N/N=C/c1ccc(-c2ccccc2Cl)o1)c1ccccc1 | -22.8 | 5.8 | -6.7 | -0.6 | -57.3 | 5.1 | / | /
O=C(c1ccccc1)c1ccc(-n2ccnc2)c([N+](=O)[O-])c1 | -8.2 | -0.1 | -4.4 | 0.1 | -9.6 | -1.9 | / | /
CCCCN(CCCC)C(=S)N/N=C/c1c(C)[nH]n(-c2ccccc2)c1=O | -8.9 | 3.1 | 83.7* | -0.9 | -4.8 | 86.7* | 78.3* | 44.8*
Brc1cc2c(cc1/C=N/Nc1nc3ccccc3s1)OCO2 | -86.2 | 3.9 | 1.6 | 0.1 | -133.6 | 21.9 | / | /
Cc1nc2scc(C)n2c(=O)c1S(=O)(=O)NC(C)c1ccccc1 (centres undefined) | -2.0 | 1.4 | 24.1 | 0.5 | 8.1 | -3.2 | / | /
COc1ccc(C(=O)N/N=C/c2ccc3cccc(OCc4ccccc4)c3n2)cc1 | -0.6 | 13.3 | 59.3* | 1.0 | -25.2 | 10.3 | 16.0 | /
CCC(=O)Nc1sc2c(c1C#N)CCC2 | -9.6 | -0.4 | -13.6 | -0.2 | -8.8 | -3.3 | / | /
c1ccc(-c2nnc(-c3ccccn3)nn2)nc1 | -75.2 | 0.5 | -37.0 | -7.2 | -107.7 | 0.8 | / | /
Cc1ccc(NC(=O)c2ccc([N+](=O)[O-])o2)cc1C | 46.9 | 5.0 | 9.1 | 0.4 | -3.4 | / | / | /
CCc1nc(N2CCN(C(=O)CCl)CC2)c2c3c(sc2n1)CC(C)CC3 (centres undefined) | 13.7 | 11.3 | 100.3* | 0.1 | 20.2 | 17.2 | 10.9 | /
Cc1ccc(NC(=O)c2ccccc2OCc2ccc([N+](=O)[O-])cc2)nc1 | -12.4 | 1.3 | 75.8* | 0.3 | -14.1 | 9.2 | 59.7* | 92.2*
c1ccn2cc(-c3ccc4c(c3)OCCO4)nc2c1 | -88.4 | 3.5 | 50.2* | -7.2 | -91.2 | 18.3 | 27.9 | /
O=C(CCn1cnc(-c2ccccc2)c1-c1ccccc1)N/N=C/c1ccccc1O | 25.9 | 8.5 | 75.8* | 0.2 | -14.1 | 38.3 | 68.5* | 25.7
C=CCN1C(=O)C(CC(=O)Nc2ccc(OCCC)cc2)N(CCCN2CCN(Cc3ccccc3)CC2)C1=S (centres undefined) | 0.2 | 28.5 | 79.7* | 0.7 | 7.7 | 9.5 | 37.5 | 75.2*
Cc1cccc(-n2ncc3c(N(CCO)CCO)ncnc32)c1 | -55.2 | 3.7 | -20.5 | -0.2 | -24.1 | / | / | /
COc1ccc(-c2oc3ccccc3c2C#Cc2cncn2C)cc1 | 17.6 | 8.8 | 72.4* | 0.4 | -50.2 | 5.5 | 60.8* | 44.2*
COc1ccc(NCc2nnc(SCC(=O)c3ccc(OC)cc3)o2)cc1 | 2.5 | 14.2 | 23.5 | -0.4 | 9.8 | 2.2 | / | /
COc1cc(OC)cc(-c2nnc(NC(=O)CCS(=O)(=O)c3ccc(C)cc3)o2)c1 | -23.9 | 1.8 | 51.0* | -0.5 | 15.1 | -6.6 | 60.6* | 72.3*
Cc1ccc(NC(=O)Nc2cccc([N+](=O)[O-])c2)cc1F | -80.2 | 20.8 | 57.3* | 0.3 | -61.8 | 93.0* | 44.0* | 45.1*
Cc1ccc(-c2ccc(/C=C(\C#N)C(=O)Nc3cc(C)nn3-c3ccccc3)o2)cc1 | -4.1 | 11.5 | 54.1* | 32.6* | 0.0 | 18.4 | 3.9 | /
COc1cc(/C=N/NC(=S)NC2CC3CC2C2C=CCC32)ccc1O (centres undefined) | -6.7 | 35.2 | 63.1* | 0.4 | -116.5 | 5.0 | 32.1 | /
O=c1nccc(N/N=C/c2ccccc2)[nH]1 | -35.7 | 1.4 | -13.2 | -10.6 | -46.8 | -2.4 | / | /
SMILES | Jurkat NFkB inh | NTR1 ag | Mdm2-MdmX inh | Bfl-1 A1 inh | 697 NFkB inh | Beta cell apopt | Mdm2-MdmX conf | FLuc counter
CCOc1ccccc1CNC(=O)c1cc2occc2n1C | 12.2 | -3.3 | -4.7 | 0.5 | 0.4 | / | / | /
Cc1cc(/C=C2\SC(=S)N(C)C2=O)c(C)n1-c1ccc(O)cc1 | -6.1 | 0.5 | 84.5* | -2.9 | -51.1 | -4.8 | 80.8* | 50.3*
COc1ccc(CNCCC2(Cc3ccccc3)CC(C)N(C)CC2C)cc1OC (centres undefined) | -14.0 | 1.3 | 61.4* | -0.1 | -8.1 | 2.8 | 28.9 | /
CCOc1cc(NC(=O)c2ccccn2)c(OCC)cc1NC(=O)c1ccc(Cl)cc1 | 16.0 | 0.8 | 56.4* | 0.2 | -15.8 | 21.0 | 18.2 | /
C=CCc1cccc(/C=N/NC(=O)C[n+]2ccccc2)c1O | 11.1 | 0.1 | 6.7 | -1.5 | 2.5 | 53.7 | / | /
N=c1c(C(=O)NC2CCCCC2)cc2c(=O)n3ccccc3nc2n1Cc1ccc(F)cc1 | 35.1 | 13.2 | 36.2 | -0.5 | 13.4 | 9.1 | / | /
COc1ccccc1-c1nc(SCC(=O)N2CCC(C(N)=O)CC2)n[nH]1 | -9.5 | 0.6 | -10.1 | -0.1 | -10.2 | -4.1 | / | /
Cc1onc(C(=O)N2CCC(Cc3ccccc3)CC2)c1[N+](=O)[O-] | -6.5 | 2.0 | 82.1* | / | 13.1 | / | 5.6 | /
COc1ccc(Br)cc1C(C[N+](=O)[O-])c1c(N)n(C)c(=O)n(C)c1=O (centres undefined) | 5.3 | 2.4 | 50.5* | 0.5 | 19.1 | 43.5 | 9.4 | /
COc1ccc(F)cc1S(=O)(=O)NCc1cc(=O)n(C)c(=O)n1C | 1.7 | -0.5 | 9.5 | 1.3 | 10.1 | -2.4 | / | /
CCOc1ccc(NC(=O)CN(C)C(=O)c2ccccc2CCc2ccccc2)cc1OCC | 5.1 | 10.5 | -12.5 | -0.1 | -20.8 | 5.9 | / | /
COc1cc(C(C)=O)ccc1OCC(=O)Nc1ccc2nc(C)sc2c1 | 14.6 | 1.8 | -13.8 | 0.6 | 14.2 | 2.5 | / | /
C[C@@H]1CC=C[C@H]2[C@H]1C(=O)N(Cc1ccccc1)[C@H]2c1ccoc1 | 1.4 | -1.9 | 4.5 | 1.1 | -20.5 | -11.9 | / | /
CCOC(=O)N1CCN(C(=O)CCc2cc(OC)c(OC)c(OC)c2)CC1 | -9.2 | 0.0 | 6.0 | 2.5 | 22.2 | -3.9 | / | /
CC(C)(C)C1CCC(C(=O)Nc2ccc(N3CCOCC3)cc2N2CCOCC2)CC1 (centres undefined) | 1.8 | 12.2 | 37.4 | 1.4 | 10.8 | -0.8 | / | /

Screens as filed in PubChem.
